Results on 19 compounds are retold here after PubChem BioAssay (EPA / NIEHS).

As a reminder, the AC50 is the midpoint of the concentration-response curve, whichever way the signal moves.

The target of test [1] is PGR (gene 5241) (UniProt P06401). In words: TOX21_PR_BLA_Followup_Agonist_ratio: Tox21 HEK293 Progesterone Receptor (PR) Agonism Beta-lactamase Follow-Up Assay, Ratio (AID 2283933). The procedure, abridged: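 PR-UAS-bla HEK293T cells in medium with 2% charcoal-stripped FBS were dosed after 6 h plating and incubated 16 h at 37C. LiveBLAzer FRET substrate was added for 2 h at room temperature. Cleaved/uncleaved substrate ratio fitted against DMSO; CellTiter-Glo viability run in the same wells.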
Chain of PGR (gene 5241) (P06401 whole entry, looked up): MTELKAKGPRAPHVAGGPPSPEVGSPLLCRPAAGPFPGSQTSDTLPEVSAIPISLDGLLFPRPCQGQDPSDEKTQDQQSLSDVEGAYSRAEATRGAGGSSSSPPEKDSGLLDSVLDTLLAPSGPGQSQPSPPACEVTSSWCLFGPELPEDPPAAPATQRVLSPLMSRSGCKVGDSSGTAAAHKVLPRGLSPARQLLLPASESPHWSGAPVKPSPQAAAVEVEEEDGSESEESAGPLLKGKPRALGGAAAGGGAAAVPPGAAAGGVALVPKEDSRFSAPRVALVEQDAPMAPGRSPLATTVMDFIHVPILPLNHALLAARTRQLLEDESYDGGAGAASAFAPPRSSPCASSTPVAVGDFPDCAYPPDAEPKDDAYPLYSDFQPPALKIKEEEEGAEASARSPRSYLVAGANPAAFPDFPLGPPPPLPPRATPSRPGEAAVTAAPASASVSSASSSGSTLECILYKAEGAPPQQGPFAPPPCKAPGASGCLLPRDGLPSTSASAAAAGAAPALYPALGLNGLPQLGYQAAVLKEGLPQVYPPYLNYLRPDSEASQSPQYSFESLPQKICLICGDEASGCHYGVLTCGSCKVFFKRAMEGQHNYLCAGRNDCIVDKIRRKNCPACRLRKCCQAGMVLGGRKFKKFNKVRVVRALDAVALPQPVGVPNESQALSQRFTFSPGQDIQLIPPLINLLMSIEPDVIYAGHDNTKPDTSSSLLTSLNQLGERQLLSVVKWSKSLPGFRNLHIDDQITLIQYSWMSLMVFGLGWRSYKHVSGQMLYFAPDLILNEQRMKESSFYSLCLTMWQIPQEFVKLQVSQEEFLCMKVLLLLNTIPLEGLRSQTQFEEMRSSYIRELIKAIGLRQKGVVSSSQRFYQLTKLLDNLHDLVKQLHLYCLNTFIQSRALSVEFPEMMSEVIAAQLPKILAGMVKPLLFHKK

Test [2] has the same target. In words: TOX21_PR_BLA_Followup_Antagonist_ratio: Tox21 HEK293 Progesterone Receptor (PR) Antagonism Beta-lactamase Follow-Up Assay, Ratio (AID 2283934). The procedure, abridged:
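PR-UAS-bla HEK293T cells, 3,000/well in 2% charcoal-stripped FBS, given compound plus 1nM R5020 agonist for 16 hr at 37C. Beta-lactamase FRET substrate 2 hours, ratio cleaved/uncleaved fluorescence; viability by CellTiter-Glo in same wells.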

A short description of test [3]: TOX21_PR_BLA_Followup_Agonist_viability: Viability Assessment in the Tox21 HEK293 Progesterone Receptor (PR) Agonism Beta-lactamase Follow-Up Assay (AID 2283935).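 Also: signal loss means lower viability so actives are cytotoxic.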 The procedure, abridged: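 PR-UAS-bla HEK293T cells in 2% charcoal-stripped FBS medium, plated 6 hr before compound addition, exposed 16 hr at 37C. Viability read by CellTiter-Glo ATP luminescence after 30 min at room temperature, in the same wells as the beta-lactamase readout.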

Test [4] in a line: TOX21_PR_BLA_Followup_Antagonist_viability: Viability Assessment in the Tox21 HEK293 Progesterone Receptor (PR) Antagonism Beta-lactamase Follow-Up Assay (AID 2283936).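 Also: hits lower the luminescence signal meaning cytotoxicity.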 An outline of the steps:
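PR-UAS-bla HEK293T cells (3,000/well, 2% charcoal-stripped FBS) given compound plus R5020 agonist, 16 h at 37C. CellTiter-Glo added after bla read, 30 min at room temperature; luminescence loss indicates cytotoxicity.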

Test [5] deals with PGR (gene 5241) (UniProt P06401). In words: TOX21_PR_LUC_Followup_Agonist: Tox21 HEK293 Progesterone Receptor (PR) Agonism Luciferase Follow-Up Assay (AID 2283937; active = hit-call score of the fitted dose curve at least 0.9, where 1 is the maximum; inactive = score below 0.9). The procedure, abridged: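 HEK293-PR-A-luc cells, conditioned 5 days in 10% charcoal-stripped FBS medium, seeded 3,000/well for 5 h, then compound-treated 16 h at 37C. ONE-Glo luminescence read after 30 min at room temperature; gain of signal versus DMSO.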

The target is the same in test [6]. Kind of test: TOX21_PR_LUC_Followup_Antagonist: Tox21 HEK293 Progesterone Receptor (PR) Antagonism Luciferase Follow-Up Assay (AID 2283938).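 Also: curve fitted upward as signal gain over DMSO baseline despite antagonist label.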 The procedure, abridged:
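HEK293-PR-A-luc cells, 3,000/well, preincubated 5 h at 37C before compound addition in DMSO; 16 h compound exposure at 37C. ONE-Glo luciferase luminescence read after 30 min at room temperature, fitted relative to DMSO baseline.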

The nature of test [7]: TOX21_PR_LUC_Followup_Antagonist_viability: Viability Assessment in the Tox21 HEK293 Progesterone Receptor (PR) Antagonism Luciferase Follow-Up Assay (AID 2283940). An outline of the steps:
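HEK293-PR-A-luc cells kept in charcoal-stripped FBS medium were plated 5 h before compound addition, then exposed 16 h at 37C; viability read as cellular ATP by luciferase luminescence, loss of signal indicating cytotoxicity.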

Test [8] is described as follows: TOX21_PR_LUC_Followup_Agonist_viability: Viability Assessment in the Tox21 HEK293 Progesterone Receptor (PR) Agonism Luciferase Follow-Up Assay (AID 2283941).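 Also: loss of signal means cytotoxicity so actives lower viability.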 The procedure, abridged: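 HEK293-PR-A-luc cells, kept in 10% charcoal-stripped FBS medium, were treated with compounds for 16 h at 37C. Viability read as cellular ATP by luciferase-coupled luminescence; loss of signal indicates cytotoxicity.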

The test system of test [9] is DIO1 (gene 1733). Kind of test: CCTE_GLTED_hDIO1: CCTE's human Deiodinase 1 (DIO1) Inhibition Assay, Great Lakes Toxicology and Ecology Division (GLTED) Lab (AID 2283987).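 Also: isolated human DIO1 enzyme in a cell-free setup rather than cells; enzyme activity read as free iodide liberated from substrate via Sandell-Kolthoff colorimetry.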 An outline of the steps: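 Cell-free human DIO1 enzyme incubated 3 h with test chemical; iodide freed from substrate then measured by Sandell-Kolthoff absorbance. Run in triplicate; loss of signal relative to DMSO taken as inhibition.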

Test [10] concerns the target Nucleoli Translocation, AR (gene 367) (UniProt P10275). In words: UPITT_HCI_U2OS_AR_TIF2_Nucleoli_Antagonist: University of Pittsburgh U2OS Androgen Receptor-Transcriptional Intermediary Factor 2 (AR-TIF2) Antagonism High Content Imaging Assay for Nucleoli Translocation (AID 2283997). An outline of the steps:
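U2OS cells expressing RFP-tagged human AR and GFP-tagged TIF2 were imaged by high-content fluorescence microscopy for red AR signal in the nucleolar region. Compounds were screened at 20 uM final (0.2% DMSO), with activity fitted relative to DHT as baseline.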

The target is the same in test [11]. Kind of test: UPITT_HCI_U2OS_AR_TIF2_Nucleoli_Agonist: University of Pittsburgh U2OS Androgen Receptor-Transcriptional Intermediary Factor 2 (AR-TIF2) Agonism High Content Imaging Assay for Nucleoli Translocation (AID 2283998). An outline of the steps:
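U2OS cells expressing RFP-tagged human AR and GFP-tagged TIF2; red fluorescence in nucleoli quantified by high-content imaging. Primary screen at 20 uM final (0.2% DMSO); concentration-response 0.195–50 uM (0.5% DMSO), fitted upward versus DMSO.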

The target of test [12] is Ratio of Nucleoli Translocation and Cytoplasm, AR (gene 367) (UniProt P10275). In words: UPITT_HCI_U2OS_AR_TIF2_Nucleoli_Cytoplasm_Ratio_Agonist: University of Pittsburgh U2OS Androgen Receptor-Transcriptional Intermediary Factor 2 (AR-TIF2) Agonism High Content Imaging Assay for Ratio of Nucleoli Translocation and Cytoplasm (AID 2284000).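 Also: hits raise the red nucleolar to cytoplasm ratio above vehicle.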 The procedure, abridged: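 U2OS cells expressing RFP-tagged human AR and GFP-tagged TIF2 were imaged by high-content fluorescence microscopy. The endpoint is the ratio of nucleolar to cytoplasmic red fluorescence, fitted for gain of signal relative to DMSO. Concentration-response spanned 0.195 to 50 uM final (0.5% DMSO).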
Chain of Ratio of Nucleoli Translocation and Cytoplasm, AR (gene 367) (P10275 whole entry, looked up): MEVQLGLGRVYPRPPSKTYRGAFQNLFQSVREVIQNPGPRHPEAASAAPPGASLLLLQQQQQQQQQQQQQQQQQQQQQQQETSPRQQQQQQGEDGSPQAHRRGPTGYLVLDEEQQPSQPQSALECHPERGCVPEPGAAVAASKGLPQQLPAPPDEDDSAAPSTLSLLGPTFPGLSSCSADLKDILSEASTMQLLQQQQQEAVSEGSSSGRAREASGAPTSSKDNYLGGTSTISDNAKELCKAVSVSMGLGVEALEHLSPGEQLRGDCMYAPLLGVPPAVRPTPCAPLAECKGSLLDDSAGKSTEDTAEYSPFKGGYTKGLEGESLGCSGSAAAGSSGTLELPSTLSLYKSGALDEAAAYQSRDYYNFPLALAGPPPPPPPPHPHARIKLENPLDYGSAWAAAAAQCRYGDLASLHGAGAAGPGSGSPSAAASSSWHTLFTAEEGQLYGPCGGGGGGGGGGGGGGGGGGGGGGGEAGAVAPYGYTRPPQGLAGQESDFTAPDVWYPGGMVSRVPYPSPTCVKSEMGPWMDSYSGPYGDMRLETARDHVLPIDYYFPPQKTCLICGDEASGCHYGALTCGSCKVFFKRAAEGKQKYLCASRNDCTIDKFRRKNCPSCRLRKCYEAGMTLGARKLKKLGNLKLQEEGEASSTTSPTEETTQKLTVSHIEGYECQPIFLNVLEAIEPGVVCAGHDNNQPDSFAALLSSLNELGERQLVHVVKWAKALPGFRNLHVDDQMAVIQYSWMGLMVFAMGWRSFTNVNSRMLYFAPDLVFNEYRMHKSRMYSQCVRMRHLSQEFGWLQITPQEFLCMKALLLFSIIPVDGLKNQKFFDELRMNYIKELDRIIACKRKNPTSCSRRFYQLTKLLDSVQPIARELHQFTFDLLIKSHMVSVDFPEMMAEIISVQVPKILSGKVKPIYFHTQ

The target in test [13] is THRA (gene 7067) (UniProt P10827). Kind of test: TOX21_TRA_COA_Agonist_Followup_ratio: Tox21 Thyroid Hormone Receptor alpha Agonism through Coactivator Recruitment Follow-Up Assay, Ratio (AID 2283948; active = hit-call score of the fitted dose curve at least 0.9, where 1 is the maximum; inactive = score below 0.9). An outline of the steps: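 Cell-free TR-FRET: GST-tagged TRα LBD (2.5 nM) with 0.10% BSA and compound, then fluorescein-SRC-2 peptide (200 nM) and Tb-anti-GST antibody (2 nM). Readout 520:495 nm ratio (ex 340 nm), normalized to DMSO (0%) and T3 (100%).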
Chain of THRA (gene 7067) (P10827 whole entry, looked up, the tested form may be a part): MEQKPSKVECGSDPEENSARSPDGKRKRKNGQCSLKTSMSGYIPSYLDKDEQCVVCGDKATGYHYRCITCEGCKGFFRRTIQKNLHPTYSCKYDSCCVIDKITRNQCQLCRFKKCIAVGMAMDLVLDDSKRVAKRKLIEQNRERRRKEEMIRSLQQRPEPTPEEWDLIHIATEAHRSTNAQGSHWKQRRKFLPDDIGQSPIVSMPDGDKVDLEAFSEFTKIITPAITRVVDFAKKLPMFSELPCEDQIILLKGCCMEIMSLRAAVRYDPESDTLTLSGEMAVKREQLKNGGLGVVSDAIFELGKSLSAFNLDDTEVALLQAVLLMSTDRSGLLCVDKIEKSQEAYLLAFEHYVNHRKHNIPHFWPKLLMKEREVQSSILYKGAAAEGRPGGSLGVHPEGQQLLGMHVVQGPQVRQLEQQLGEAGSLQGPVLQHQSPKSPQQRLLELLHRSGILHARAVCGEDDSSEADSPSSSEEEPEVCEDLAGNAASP

Test [14] deals with THRB (gene 7068) (UniProt P10828). In words: TOX21_TRB_BLA_Agonist_Followup_ratio: Tox21 Thyroid Hormone Receptor beta Agonism Beta-lactamase (BLA) Follow-Up Assay, Ratio (AID 2283954). An outline of the steps:
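Human TRβ LBD–GAL4 DBD fusion in GeneBLAzer UAS-bla HEK293T cells; 11 concentrations in triplicate, 18 h at 37°C/5% CO2, T3 as agonist control. CCF4-AM substrate 2 h at room temperature; 460:530 nm ratio fitted for gain of signal versus DMSO.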

A short description of test [15]: TOX21_TRB_BLA_Agonist_Followup_viability: Viability Assessment in the Tox21 Thyroid Hormone Receptor beta Agonism Beta-lactamase (BLA) Follow-Up Assay (AID 2283956). The procedure, abridged: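 TRb-bla HEK293T cells (GAL4-DBD/human TRb LBD) in 2% charcoal-stripped FBS medium were exposed 18 h at 37C to 11 concentrations in triplicate. CellTiter-Glo ATP luminescence was read after 30 min at room temperature, with bidirectional fitting against DMSO.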

For test [16], the target named is THRB (gene 7068) (UniProt P10828). In words: TOX21_TRB_COA_Agonist_Followup_ratio: Tox21 Thyroid Hormone Receptor beta Agonism through Coactivator Recruitment Follow-Up Assay, Ratio (AID 2283963; active = hit-call score of the fitted dose curve at least 0.9, where 1 is the maximum; inactive = score below 0.9). An outline of the steps:
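GST-TRb LBD 5.0 nM + 0.10% BSA + cpd; add fluorescein-SRC-2 200 nM / Tb anti-GST Ab 2 nM; TR-FRET ex 340, em 520:495; norm DMSO 0%, T3 100%.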

Test [17] concerns the target Retinoic acid receptor RXR-alpha (Homo sapiens) (UniProt P19793). In words: TOX21_TR_RXR_BLA_Agonist_Followup_ratio: Tox21 Thyroid Hormone Receptor beta Retinoid X Receptor alpha (RXRa) Agonism Beta-lactamase (BLA) Follow-Up Assay, Ratio (AID 2283968). An outline of the steps: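 RXRa-UAS-bla HEK293T cells, 5 h attachment at 37C/5% CO2, then 11 concentrations in triplicate for 16 h; 9-cis retinoic acid positive control. FRET-B/GCCF4-AM substrate 2 h at room temperature; 460:530 nm ratio, fitted for gain versus DMSO.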

Test [18] in a line: TOX21_TR_RXR_BLA_Agonist_Followup_viability: Viability Assessment in the Tox21 Thyroid Hormone Receptor beta Retinoid X Receptor alpha (RXRa) Agonism Beta-lactamase (BLA) Follow-Up Assay (AID 2283970). An outline of the steps: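 RXRa-UAS-bla HEK293T cells, 2,500/well in phenol red-free DMEM with 2% charcoal-stripped FBS, dosed for 16 h at 37C. Viability measured by CellTiter-Glo ATP luminescence; fitted bidirectionally against DMSO baseline, loss of signal indicating cytotoxicity.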

Molecules are shown by their SMILES. Records with an inconclusive call do not appear. Active and inactive are the calls of the source. The calls were made as follows, unless noted: active = hit-call score of the fitted dose curve at least 0.9, where 1 is the maximum; inconclusive = response in the unintended direction; inactive = score below 0.9.

Chain of Nucleoli Translocation, AR (gene 367) (P10275 whole entry, looked up): as the sequence (P10275 whole entry, looked up) above
Chain of THRB (gene 7068) (P10828 whole entry, looked up, the tested form may be a part): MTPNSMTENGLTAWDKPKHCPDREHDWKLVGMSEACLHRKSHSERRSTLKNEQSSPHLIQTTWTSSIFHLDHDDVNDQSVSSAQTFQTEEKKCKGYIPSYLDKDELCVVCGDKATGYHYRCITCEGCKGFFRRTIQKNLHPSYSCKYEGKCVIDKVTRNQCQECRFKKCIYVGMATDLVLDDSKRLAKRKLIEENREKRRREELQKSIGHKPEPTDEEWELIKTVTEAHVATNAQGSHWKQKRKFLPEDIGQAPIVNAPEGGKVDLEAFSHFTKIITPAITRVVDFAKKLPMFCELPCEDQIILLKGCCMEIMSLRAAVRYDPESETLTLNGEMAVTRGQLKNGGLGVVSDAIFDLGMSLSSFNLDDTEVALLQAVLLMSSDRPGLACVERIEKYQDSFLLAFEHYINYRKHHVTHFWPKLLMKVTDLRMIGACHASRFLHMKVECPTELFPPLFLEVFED
Chain of Retinoic acid receptor RXR-alpha (Homo sapiens) (P19793 whole entry, looked up): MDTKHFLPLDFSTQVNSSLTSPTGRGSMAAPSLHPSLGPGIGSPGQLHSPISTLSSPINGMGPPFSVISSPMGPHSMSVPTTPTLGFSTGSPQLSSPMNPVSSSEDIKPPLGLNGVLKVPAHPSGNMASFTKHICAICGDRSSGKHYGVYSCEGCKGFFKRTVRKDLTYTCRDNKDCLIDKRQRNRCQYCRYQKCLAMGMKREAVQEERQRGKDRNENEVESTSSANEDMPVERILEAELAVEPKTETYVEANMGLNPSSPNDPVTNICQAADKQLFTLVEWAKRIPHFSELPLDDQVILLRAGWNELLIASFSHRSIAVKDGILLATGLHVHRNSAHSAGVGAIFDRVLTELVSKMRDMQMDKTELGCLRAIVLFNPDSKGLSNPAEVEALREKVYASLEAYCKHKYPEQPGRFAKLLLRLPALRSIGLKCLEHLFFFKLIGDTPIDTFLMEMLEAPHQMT

`OC(c1ccc(Cl)cc1)(c1ccc(Cl)cc1)c1cccnc1`: the outcome in test [1], in [3], in [4], in [5], in test [7] and in test [8] was inactive. Further, the results for the AC50 in test [2] and in [6] were 29.3 µM (active) and 62.2 µM (active), respectively.

Take `O=C(CCl)Nc1ccccc1`: the AC50 in test [9] is 21.1 µM (active); in test [10], 29 µM (active). Further, the compound was called inactive in test [11] and in [12].

For `O=S1(=O)OC(c2cc(Br)c(O)c(Br)c2)(c2cc(Br)c(O)c(Br)c2)c2ccccc21`, the AC50 in test [9] is 58.8 µM (active). Further, the outcome in [10] was inactive.

As for `O=[N+]([O-])c1ccc(Cl)c([N+](=O)[O-])c1`, the AC50 was 92.7 µM (active) in test [9], 1.9 µM (active) in [10], 3.34 µM (active) in test [11] and 13.1 µM (active) in test [12].

In the case of `CNC(=O)O/N=C/C(C)(C)S(C)(=O)=O`, the compound was classed as inactive in test [10], in [11] and in [12].

`O=C(NC(=O)c1c(F)cccc1F)Nc1cc(Cl)c(OC(F)(F)C(F)C(F)(F)F)cc1Cl` (configuration not stated): the result in test [10], in test [11] and in [12] was inactive.

`CC(C)N(C(=O)CCl)c1ccccc1`: the AC50 in test [9] is 43.5 µM (active); in test [10], 16 µM (active). Further, the compound was called inactive in test [11] and in [12].

Regarding `O=C(N[C@H]1CN2CCC1CC2)c1ccc2c(c1)OCCO2`, the outcome in test [10], in [11] and in [12] was inactive.

For `CC(C)(C1CCC(O)CC1)C1CCC(O)CC1` (configuration not stated), the result in test [2], in test [3], in test [6], in test [7] and in [8] was inactive.

For `Cc1ccccc1OP(=O)(Oc1ccccc1C)Oc1ccccc1C`, the result in test [1], in [3], in test [4], in test [5], in test [6] and in [7] was inactive. In addition, the compound was classed as inactive in test [8]. Further, the AC50 in test [2] was 39.9 µM (active).

`O=[N+]([O-])c1ccc(Nc2ccccc2)cc1`: the AC50 in [2] is 11.4 µM (active); in [6], 12.8 µM (active). The compound was classed as inactive in test [3], in [4], in [7] and in [8].

As to `CCCSP(=S)(OCC)Oc1ccc(Cl)cc1Cl` (configuration not stated), the AC50 in test [2] is 22.6 µM (active); in [6], 24.3 µM (active). Also, the compound was called inactive in test [3] and in test [4].

Regarding `O=C(O)COc1cc(Cl)c(Cl)cc1Cl`, the compound was called inactive in [10] and in [12].

As for `O=S(=O)(c1ccc(Cl)cc1)c1cc(Cl)c(Cl)cc1Cl`, the AC50 is 27.3 µM (active) in test [2] and 61 µM (active) in test [6]. The compound was called inactive in [3] and in test [4].

For the compound `CC(=Cc1ccccc1)[N+](=O)[O-]`, in test [10], the AC50 was 0.585 µM (active). Moreover, the compound was classed as inactive in test [11] and in test [12].

Regarding `C=CC(=O)[O][Sn]([CH2]CCC)([CH2]CCC)[CH2]CCC`, the outcome in [13], in [14], in [15] and in test [16] was inactive. The AC50 in test [17] was 0.137 µM (active); in test [18], 9.68 µM (active).

As for `CCCSP(=S)(OCC)Oc1ccc(SC)cc1` (configuration not stated), the result in test [2], in [3], in [4] and in test [6] was inactive.

Consider `CC(O)(CS(=O)(=O)c1ccc(F)cc1)C(=O)Nc1ccc(C#N)c(C(F)(F)F)c1` (configuration not stated), for which the AC50 in [2] is 5.64 µM (active); in [6] it was 6.97 µM (active).

`C=CC(Cl)CCl` (configuration not stated): the compound was classed as inactive in test [10] and in test [12].
